Assay outcomes deposited in PubChem BioAssay by Buhrlage Lab, Dana-Farber Cancer Institute and Novartis Institutes for BioMedical Research (Cambridge, Mass).
Compounds with a hit are over-represented: about 5% of the library has one in this group of screens.
USP7 block: inhibitors of human USP7 deubiquitinase; inhibition, % at 20 µM; Ubiquitin carboxyl-terminal hydrolase 7 (Homo sapiens), Q93009; actives 0.3% (n = 47,000); purified USP7, Ub-rhodamine cleavage fluorescence; AID 1645854, 2021
UCHL1 inh: inhibitors of human UCHL1 deubiquitinase. Ubiquitin carboxyl-terminal hydrolase isozyme L1 (Homo sapiens), P09936. purified UCHL1, Ub-rhodamine cleavage fluorescence. inhibition, % at 20 µM. actives 0.2% (n = 47,000). AID 1645859, 2021
USP10 inh: inhibitors of human USP10 deubiquitinase | inhibition, % at 20 µM | purified USP10, Ub-rhodamine fluorescence, 60 min | actives 1.1% (n = 47,000) | AID 1645856, 2021 | Ubiquitin carboxyl-terminal hydrolase 10 (Homo sapiens), Q14694
Target sequence (Q14694 whole entry, looked up): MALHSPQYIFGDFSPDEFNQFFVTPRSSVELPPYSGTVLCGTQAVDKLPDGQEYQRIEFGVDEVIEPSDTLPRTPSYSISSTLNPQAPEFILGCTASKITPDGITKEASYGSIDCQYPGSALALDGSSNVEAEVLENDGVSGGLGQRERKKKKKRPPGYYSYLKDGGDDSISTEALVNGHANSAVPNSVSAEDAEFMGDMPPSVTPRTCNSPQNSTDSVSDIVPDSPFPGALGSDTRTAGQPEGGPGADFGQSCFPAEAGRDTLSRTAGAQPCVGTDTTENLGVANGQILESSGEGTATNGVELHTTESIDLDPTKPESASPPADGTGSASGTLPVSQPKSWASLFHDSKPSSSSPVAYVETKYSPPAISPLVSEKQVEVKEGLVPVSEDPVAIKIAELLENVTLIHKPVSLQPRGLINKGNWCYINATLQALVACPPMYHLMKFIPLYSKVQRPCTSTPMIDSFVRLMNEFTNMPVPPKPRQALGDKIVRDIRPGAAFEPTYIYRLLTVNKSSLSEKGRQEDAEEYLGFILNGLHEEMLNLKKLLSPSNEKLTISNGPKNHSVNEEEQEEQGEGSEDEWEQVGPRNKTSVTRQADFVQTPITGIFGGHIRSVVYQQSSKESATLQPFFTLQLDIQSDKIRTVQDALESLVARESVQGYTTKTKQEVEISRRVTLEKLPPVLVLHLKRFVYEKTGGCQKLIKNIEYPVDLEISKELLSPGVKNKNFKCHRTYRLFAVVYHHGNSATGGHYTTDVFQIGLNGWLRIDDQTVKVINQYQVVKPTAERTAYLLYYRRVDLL
USP8 inh: inhibitors of human USP8 deubiquitinase. purified USP8, Ub-rhodamine cleavage fluorescence, 30 min. actives 4.2% (n = 47,000). inhibition, % at 20 µM
A number is an active result. Rule as the data show it: active = inhibition above about 30%; inactive = the rest.

For Cc1c(C#N)c2ccccc2n1CC(=O)NC1CCCCCC1 the results were USP7 block inactive, UCHL1 inh inactive, USP10 inh inactive and USP8 inh inactive.
Screening O=C(COC(=O)C(Cc1c[nH]c2ccccc12)NC(=O)c1ccccc1Cl)c1ccc([N+](=O)[O-])cc1 (stereo unspecified) returned USP7 block inactive, UCHL1 inh inactive, USP10 inh inactive and USP8 inh inactive.
Screening Cc1ccc(CC(=O)Nc2nnc(C3CC(=O)N(c4cc(C)cc(C)c4)C3)s2)cc1 (stereo unspecified) returned USP7 block inactive, UCHL1 inh inactive, USP10 inh inactive and USP8 inh inactive.
`CCCCCCCCCCCC[C@@]1(C(=O)O)OC(=O)[C@@H](O)[C@@]1(O)C(=O)O` gave USP7 block inactive, UCHL1 inh inactive, USP10 inh inactive and USP8 inh inactive.
For O=C(c1cc(-c2ccc(Cl)cc2)n[nH]1)N1CCN(c2ccccn2)CC1 the results were USP7 block inactive, UCHL1 inh inactive, USP10 inh inactive and USP8 inh 66.
Screening O=C1NC[C@@H](CCC(=O)N2CCCC2)N2C[C@@H](NCc3ccccc3)C[C@@H]12 returned USP7 block 30, UCHL1 inh inactive, USP10 inh inactive and USP8 inh inactive.
Screening COc1ccc(N2CCn3c(SCC(=O)Nc4cc(C)cc(C)c4)nnc32)cc1 returned USP7 block inactive, UCHL1 inh inactive, USP10 inh inactive and USP8 inh 49.9.
`Cc1cccc(Cl)c1NC(=O)Nc1ccc(NC(=O)c2ccccc2O)cc1` gave USP7 block inactive, UCHL1 inh inactive, USP10 inh 39 and USP8 inh 42.
O=C(CC1C(=O)N(Cc2ccccc2)c2nc3ccccc3n21)NCCc1ccccc1 (stereo unspecified) was read as USP7 block inactive, UCHL1 inh inactive, USP10 inh inactive and USP8 inh inactive.
`O=C(Cc1ccccc1)Nc1nc(-c2ccccc2)ns1` gave USP7 block inactive, UCHL1 inh inactive, USP10 inh inactive and USP8 inh inactive.
For Cc1nn(-c2ccccc2)c2c1nc(CCC(=O)N1CCN(c3ccc(F)cc3)CC1)c(=O)n2C the results were USP7 block inactive, UCHL1 inh inactive, USP10 inh inactive and USP8 inh inactive.
`O=C(O)c1ccccc1C(=O)Nc1ccc(SC(C(=O)Nc2cccc(Cl)c2)c2ccccc2)cc1` (stereo unspecified) gave USP7 block inactive, UCHL1 inh inactive, USP10 inh 51.9 and USP8 inh inactive.
For COc1ccc2cc(-c3nc4cc(C)ccn4c3NCc3ccccc3)c(=O)[nH]c2c1 the results were USP7 block inactive, UCHL1 inh inactive, USP10 inh inactive and USP8 inh inactive.
CCOc1ccc(-n2c(SCC(=O)Nc3ccc(C)cc3)nnc2-c2c[nH]c3ccccc23)cc1 was read as USP7 block inactive, UCHL1 inh inactive, USP10 inh 71 and USP8 inh 97.
For O=C(Nc1nc2c(s1)CCC2C(=O)Nc1ccc2c(c1)OCO2)c1ccccc1 (stereo unspecified) the results were USP7 block inactive, UCHL1 inh inactive, USP10 inh inactive and USP8 inh 38.3.
`O=C(Nc1sc2c(c1-c1nc3ccccc3[nH]1)CCCC2)c1ccccc1[N+](=O)[O-]` gave USP7 block inactive, UCHL1 inh inactive, USP10 inh inactive and USP8 inh 32.
`Cc1ccc(S(=O)(=O)Nc2nc(-c3ccc4c(c3)NC(=O)C(C)O4)c(C)s2)cc1` (stereo unspecified) gave USP7 block inactive, UCHL1 inh inactive, USP10 inh 41 and USP8 inh 50.
For CN(C)c1cc(-n2cnc(C(=O)NCc3cccc(Cl)c3)c2)ncn1 the results were USP7 block inactive, UCHL1 inh inactive, USP10 inh inactive and USP8 inh inactive.
`CCCCOc1ccccc1C(=O)Oc1ccc(-n2cnnn2)cc1` gave USP7 block inactive, UCHL1 inh inactive, USP10 inh inactive and USP8 inh inactive.
For Cc1nc(N)cc(C2CCCN2C(=O)c2cc(C(C)(C)C)[nH]n2)n1 (stereo unspecified) the results were USP7 block inactive, UCHL1 inh inactive, USP10 inh inactive and USP8 inh inactive.
For COc1cc(C)ccc1OCC(=O)N1CCCC(c2[nH]nc3nccnc23)C1 (stereo unspecified) the results were USP7 block inactive, UCHL1 inh inactive, USP10 inh inactive and USP8 inh inactive.
Screening CN1[C@H]2CCN(C(=O)CC3CC3)CC[C@@H]2Oc2ccccc2S1(=O)=O returned USP7 block inactive, UCHL1 inh inactive, USP10 inh inactive and USP8 inh inactive.
Cc1cccc(NC(=O)C2CC(=O)NC(N3CCN(c4ccccc4)CC3)=N2)c1 (stereo unspecified) was read as USP7 block inactive, UCHL1 inh inactive, USP10 inh inactive and USP8 inh 34.
Screening CC(C)Cc1nc2sc3c(SCC(N)=O)ncnc3c2c2c1COC(C)(C)C2 returned UCHL1 inh inactive, USP10 inh inactive and USP8 inh inactive.
O=S(=O)(C1CC1)N1CCc2[nH]nc(-c3ccccc3)c2C1 was read as USP7 block inactive, UCHL1 inh inactive, USP10 inh inactive and USP8 inh inactive.
Cc1ccc(C)c(Cn2nnc3c(=O)[nH]c(C4CCN(S(=O)(=O)c5ccc(S(=O)(=O)N6CCOCC6)cc5)CC4)nc32)c1 was read as USP7 block inactive, UCHL1 inh inactive, USP10 inh inactive and USP8 inh 56.
O=C(Nc1ccc(F)cc1)Nc1ccc(NC(=O)c2ccccc2O)cc1 was read as USP7 block inactive, UCHL1 inh inactive, USP10 inh inactive and USP8 inh 52.
For O=S(=O)(c1ccccc1)c1nnn2c1nc(NCc1ccc(Cl)cc1)c1ccccc12 the results were USP7 block inactive, UCHL1 inh inactive, USP10 inh inactive and USP8 inh inactive.
Screening CCc1noc(-c2ccn3c(CC(=O)Nc4ccccc4C)nnc3c2)n1 returned USP7 block inactive, UCHL1 inh inactive, USP10 inh inactive and USP8 inh 76.
Screening Cc1ccc(-c2nc3c(c(=O)c4ccccc4n3C)c(=O)n2-c2ccc(F)cc2)cc1 returned UCHL1 inh inactive, USP10 inh inactive and USP8 inh inactive.
Screening O=C(Cn1cnc2cc([N+](=O)[O-])ccc2c1=O)Nc1ccc2c(c1)OCCO2 returned USP7 block inactive, UCHL1 inh inactive, USP10 inh inactive and USP8 inh inactive.
For COc1cc2c(cc1OC)CN(c1ncnc3scc(-c4ccccc4)c13)CC2 the results were USP7 block inactive, UCHL1 inh inactive, USP10 inh inactive and USP8 inh 37.
For CNC(=O)c1cc2nc(N(C)C)n(-c3ccccc3)c2s1 the results were USP7 block inactive, UCHL1 inh inactive, USP10 inh inactive and USP8 inh 77.
Screening CCN1CCN(C2=NCCN2S(=O)(=O)c2cc(F)ccc2C)CC1 returned USP7 block inactive, UCHL1 inh inactive, USP10 inh inactive and USP8 inh inactive.
For COc1ccc(OC)c(NC(=O)c2sc(-c3ccccc3)nc2C)c1 the results were USP7 block inactive, UCHL1 inh inactive, USP10 inh inactive and USP8 inh 42.
Screening O=C(Nc1ccccc1F)C1Cc2ccccc2N1C(=O)c1ccccc1 (stereo unspecified) returned USP7 block inactive, UCHL1 inh inactive, USP10 inh inactive and USP8 inh inactive.
Cc1nn(-c2ccccc2)c2[nH]c(=O)c(CNCc3ccc4c(c3)OCO4)cc12 was read as USP7 block inactive, UCHL1 inh inactive, USP10 inh inactive and USP8 inh 77.5.
